From PubChem BioAssay (Tox21)
Inconclusive results are not listed. Active and inactive are the calls of the source. Unless noted, calls follow the shape of the dose curve; as a rule, active = well fitted curve in the direction sought with a large enough effect in the repeat runs; inconclusive = weak or mixed curves; inactive = no such curve, though single readings can be large; an effect the other way counts as inactive or inconclusive.

What was measured:
[1] = qHTS assay to identify small molecule agonists of the vitamin D receptor (VDR) signaling pathway - cell viability counter screen (AID 743224); also: nearly all actives have a fitted effect of over 50% in size; also: potency is read from the fitted curve at half-maximal effect
Summary of the method: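 Cells: VDR-bla, 2,000/well, settled 4 h. Treatment: compounds in DMSO, 16 h, 37C/5% CO2. Readout: CellTiter-Glo luminescence after 30 min RT.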

[2] = qHTS assay to identify small molecule agonists of the NFkB signaling pathway (AID 1159509; active = well fitted curve in the direction sought with a large enough effect in the signal ratio in the repeat runs, not every such curve was filed as active; the % refers to the signal ratio; also: series mostly up to about 61 µM)
Summary of the method: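 Beta-lactamase reporter assay run in quantitative high-throughput format on an NF-kB-responsive ME-180 line, with 5 hr compound treatment and a FRET-based blue/green fluorescence readout.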

[3] = qHTS assay to identify small molecule agonists of the NFkB signaling pathway - cell viability counter screen (AID 1159515; calls by dose curve; also: series mostly up to about 61 µM; nearly all actives have a fitted effect of over 55% in size)
Summary of the method: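 Cells are seeded (2,000 NFkB-bla ME-180 per well), rested overnight, and dosed with DMSO-dissolved compounds for 5 hr at 37 C. Viability is then read by CellTiter-Glo luminescence after 30 min at room temperature.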

[4] = qHTS assay to identify small molecule agonists of the endoplasmic reticulum stress response signaling pathway (AID 1159516; active = well fitted activation curve with a large enough effect in the signal ratio in the repeat runs, not every such curve was filed as active; the % refers to the signal ratio)
Summary of the method: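 Cells are seeded at 1,500 per well and incubated overnight. Compounds in DMSO are added for 5 hr at 37 C, then beta-lactamase FRET substrate for 2 hr at room temperature, and fluorescence at 460 and 530 nm is measured.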

[5] = qHTS assay to identify small molecule agonists of the endoplasmic reticulum stress response signaling pathway - cell viability counter screen (AID 1159517; calls by dose curve;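 also: HeLa cells carrying an ER stress response element beta-lactamase reporter; series mostly up to about 61 µM; nearly all actives have a fitted effect of over 50% in size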)
Summary of the method: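 Cytotoxicity of test compounds toward ESRE-bla HeLa cells was assessed after 5 hr exposure. The luminescent CellTiter-Glo signal was measured 30 min after reagent addition.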

[6] = qHTS assay to identify small molecule agonists of the AP-1 signaling pathway - cell viability counter screen (AID 1159525; calls by dose curve; also: nearly all actives have a fitted effect of over 55% in size)
Summary of the method: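 Each titration point was normalised to DMSO and tetra n-octyl ammonium bromide controls. The read was Cell Titer Glo luminescence after 30 min at RT, following 5 h compound exposure of ME-180 AP-1-bla cells at 37 °C.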

[7] = qHTS assay to identify small molecule agonists of the AP-1 signaling pathway (AID 1159526; calls by dose curve)
[8] = target: Retinoic acid receptor RXR-alpha (Homo sapiens) (UniProt P19793); assay: qHTS assay to identify small molecule agonists of the RXR signaling pathway (AID 1159527; calls by dose curve; also: nearly all actives have a fitted effect of over 35% in size; also: potency is read from the fitted curve at half-maximal effect)
Chain of Retinoic acid receptor RXR-alpha (Homo sapiens) (P19793 whole entry, looked up): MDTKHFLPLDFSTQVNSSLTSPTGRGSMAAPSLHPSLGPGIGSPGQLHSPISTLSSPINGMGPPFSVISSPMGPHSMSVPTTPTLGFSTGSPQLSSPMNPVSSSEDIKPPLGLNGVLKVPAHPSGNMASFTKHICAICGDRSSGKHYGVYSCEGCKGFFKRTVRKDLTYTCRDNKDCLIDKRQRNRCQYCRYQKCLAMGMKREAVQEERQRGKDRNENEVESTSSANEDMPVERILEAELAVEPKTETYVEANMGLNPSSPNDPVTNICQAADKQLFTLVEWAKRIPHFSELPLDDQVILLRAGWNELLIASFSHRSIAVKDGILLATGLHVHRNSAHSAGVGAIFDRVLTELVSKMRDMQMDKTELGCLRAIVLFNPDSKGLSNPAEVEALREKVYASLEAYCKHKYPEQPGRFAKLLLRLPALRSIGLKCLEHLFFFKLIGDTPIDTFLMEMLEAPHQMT
Summary of the method: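 Cells plated at 2,000/well, rested 5 hr at 37 C, pin-dosed with DMSO compound solutions, incubated 16 hr, then loaded with B/G FRET substrate for 2 hr at RT before dual-emission fluorescence reading.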

[9] = qHTS assay to identify small molecule agonists of the RXR signaling pathway - cell viability counter screen (AID 1159529); also: nearly all actives have a fitted effect of over 50% in size; also: potency is read from the fitted curve at half-maximal effect
Summary of the method: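 Steps: seed RXR-alpha-UAS-bla HEK 293T cells in assay medium containing 2% charcoal-stripped FBS; incubate 5 hr; add compounds in DMSO; incubate 16 hr at 37 C; after the bla read, add CellTiter-Glo and read luminescence at 30 min.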

[10] = qHTS assay to identify small molecule antagonists of the retinoid acid receptor (RAR) signaling pathway - cell viability counter screen (AID 1159551); also: nearly all actives have a fitted effect of over 35% in size
Summary of the method: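 Cells (C3RL4) are plated, incubated overnight, dosed with compound in DMSO, then given retinol at 1 uM final. After 6 h at 37 C, CellTiter-Glo is added and luminescence read following 30 min at room temperature.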

[11] = qHTS assay to identify small molecule agonists of the retinoic acid receptor (RAR) signaling pathway (AID 1159553)
Summary of the method: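 Seed C3RL4 reporter cells at 1,000 per well and incubate overnight at 37 C. Add compounds in DMSO, incubate 6 hr. Add luciferase reagent, wait 30 min at room temperature, read luminescence.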

[12] = qHTS assay to identify small molecule antagonists of the vitamin D receptor (VDR) signaling pathway - cell viability counter screen (AID 743225); also: nearly all actives have a fitted effect of over 50% in size
Summary of the method: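 HEK293T VDR-bla; cpd + 1a,25-(OH)2D3 3 nM final, 16 h 37C/5% CO2; B/G FRET substrate 2 h RT; then CellTiter-Glo 30 min RT, luminescence.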

[13] = target: Nuclear receptor ROR-gamma (Homo sapiens) (UniProt P51449); assay: qHTS assay to identify small molecule antagonists of the retinoid-related orphan receptor gamma (ROR-gamma) signaling pathway (AID 1159521; also: nearly all actives have a fitted effect of over 50% in size; also: potency is read from the fitted curve at half-maximal effect)
Summary of the method: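 Cells were plated, rested 4 h at 37 C, exposed to compounds for 2 h, then given 1 uM final doxycycline hyclate to induce RORγ expression. After 16 h, ONE-Glo luminescence from the ROR response element reporter was measured.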

[14] = qHTS assay to identify small molecule antagonists of the retinoid-related orphan receptor gamma (ROR-gamma) signaling pathway - cell viability counter screen (AID 1159520); also: nearly all actives have a fitted effect of over 50% in size
Summary of the method: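 Tet-on ROR gamma CHO cells (1,000/well) were plated 4 hr, given compounds in DMSO for 2 hr at 37 C, then induced with 1 uM final doxycycline for 16 hr. Viability was read as ATP by CellTiter-Glo luminescence after 30 min.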

[15] = qHTS assay to identify small molecule antagonists of the retinoic acid receptor (RAR) signaling pathway (AID 1159552; also: nearly all actives have a fitted effect of over 50% in size)
Summary of the method: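 Retinol at 1 uM final stimulated RARE-luciferase expression in C3RL4 cells exposed to test compounds for 6 hr at 37 C. Reduced luminescence, read 30 min after detection reagent, indicated pathway antagonism.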

Measured: Potency

CC(=N\O)/C(C)=N/O
not listed: [12] | [13] | [14] | [15]
inactive: all other assays above

COc1cc2ncnc(Nc3ccc(F)c(Cl)c3)c2cc1OCCCN1CCOCC1
active: [13] 11.9 µM
inactive: [1] | [12] | [2] | [3] | [4] | [5] | [7]

COC(=O)c1cc(S(N)(=O)=O)ccc1OC
not listed: [5]
inactive: all other assays above

OCC1CC=CCC1 (stereo not drawn)
not listed: [5] | [8] | [11] | [14]
inactive: all other assays above

Cc1c(C(=O)NN2CCCCC2)nn(-c2ccc(Cl)cc2Cl)c1-c1ccc(Cl)cc1
inactive: [2] | [3] | [4] | [6] | [7] | [9] | [10]

CNC(=S)NC
active: [8] 38.9 µM
inactive: [1] | [2] | [3] | [4] | [14] | [7] | [10] | [15]

COc1ccc(C(=O)c2cccc(O)c2)c(OC)c1
not listed: [5] | [8] | [13] | [15]
inactive: all other assays above

N#C[C@@H]1C[C@@H]2C[C@@H]2N1C(=O)[C@@H](N)C12CC3CC(CC(O)(C3)C1)C2
not listed: [5] | [11] | [13] | [15]
inactive: all other assays above

Cc1ccc(S(=O)(=O)NC2CCCCC2)cc1
not listed: [5] | [6] | [8] | [13] | [15]
inactive: all other assays above

Oc1ccc(Nc2ccccc2)cc1
inactive: [2] | [3] | [4] | [14] | [7] | [10] | [11]
active: [1] 54.9 µM | [9] 30.9 µM

CSc1ccc(Oc2ccc(S(N)(=O)=O)cc2CN(C)C)cc1C
inactive: [2] | [3] | [4] | [14] | [6] | [7] | [10]

CCC(=O)Oc1ccc(/C(CC)=C(\CC)c2ccc(OC(=O)CC)cc2)cc1
active: [1] 54.9 µM | [9] 54.9 µM
not listed: [5] | [8] | [11] | [13] | [15]
inactive: all other assays above

CC(=O)CC(c1ccc([N+](=O)[O-])cc1)c1c(O)c2ccccc2oc1=O (stereo not drawn)
not listed: [5] | [8] | [11] | [13] | [15]
inactive: all other assays above

CC(=O)Oc1ccc(C(=C2CCCCC2)c2ccc(OC(C)=O)cc2)cc1
not listed: [1] | [5] | [8] | [11] | [13]
inactive: all other assays above

CCCCOC(=O)CCS
not listed: [5] | [13] | [15]
inactive: all other assays above

C=CC(=O)NCOCC(C)C
not listed: [5] | [8] | [11] | [13] | [15]
inactive: all other assays above

CC1(C)O[C@@H]2C[C@H]3[C@@H]4CCC5=CC(=O)C=C[C@]5(C)[C@H]4[C@@H](O)C[C@]3(C)[C@]2(C(=O)CO)O1
not listed: [5] | [7] | [12] | [13] | [15]
inactive: all other assays above

CCCCCCCCCOC(C)=O
not listed: [5] | [11] | [13] | [15]
inactive: all other assays above

CC(C)CCCC(=O)O
not listed: [5] | [14] | [15]
inactive: all other assays above

COCC(O)CO (stereo not drawn)
not listed: [5] | [7] | [13]
inactive: all other assays above

CCCOc1ccc(S(=O)(=O)N2CCN(CC)CC2)cc1-c1nc2c(CC)n(Cc3ccccn3)nc2c(=O)[nH]1
not listed: [5] | [8] | [13]
inactive: all other assays above

CCCOCCOCCO
not listed: [5] | [7] | [13] | [15]
inactive: all other assays above
